Experimental findings from PubChem BioAssay (NCI) are described below.

The panel holds about 83,000 compounds, 20% with a hit somewhere; the sample as a whole holds those more often.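 In brief: 96-well plates, 48 h treatment, single concentration, percent growth endpoint.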 Unmarked numbers belong to inactive results. Active and inactive are the calls of the source. How the source made its calls: active means growth percent below 10; inactive means the rest.

Some test systems named below: NCI-H23 lung; NCI-H226 lung; NCI-H322M lung; HOP-62 NSCLC; NCI-H460 lung; HOP-92 NSCLC; NCI-H522 lung; A549/ATCC NSCLC; 786-0 renal; COLO 205 colon; DU-145 prostate; K-562 leukemia; MALME-3M melanoma; MDA-MB-231 breast; RXF 393 renal; SF-268 CNS; SF-295 CNS; SF-539 CNS; UACC-257 melanoma; M14 melanoma.
What all share (assay): NCI-60 one-dose screen, 48 h (100 = growth as untreated, 0 = no growth, -100 = all killed)
What all share (conditions): 10 µM unless noted

As to `CCC1CC(O)c2c(O)c3c(c(O)c2C1O)C(=O)c1cccc(O)c1C3=O` (stereo not given) (tested in a mixture with another compound), the growth in the assay with NCI-H23 lung is -75.9% (active); in the assay on NCI-H226 lung, -9.01% (active); in the assay with NCI-H322M lung, -16.4% (active); in the assay with HOP-62 NSCLC it was -62.2% (active); with NCI-H460 lung, -53.6% (active); in the assay on HOP-92 NSCLC it was -29.3% (active). Further, the growth in the assay with NCI-H522 lung was -47.9% (active); with A549/ATCC NSCLC, -23.2% (active); in the assay with 786-0 renal, -31% (active); with COLO 205 colon, -46.4% (active); in the assay on DU-145 prostate it was -1.28% (active); in the assay with K-562 leukemia, -44.1% (active). The growth in the assay with MALME-3M melanoma is -92.3% (active); with MDA-MB-231 breast, -18.8% (active); in the assay on RXF 393 renal, -27% (active); with SF-268 CNS, -24% (active); in the assay on SF-295 CNS, -24% (active); in the assay on SF-539 CNS, -64.5% (active). In addition, the growth with UACC-257 melanoma is -25.3% (active); in the assay on M14 melanoma, -97.1% (active).
In the case of `COc1ccc(C/C(C)=C(\c2ccc(OCCN3CCOCC3)cc2)c2ccc(OC(=O)Cc3ccccc3)cc2)cc1`, the growth was -18.3% (active) in the assay with NCI-H23 lung; -26.6% (active) in the assay on NCI-H226 lung; -8.3% (active) with NCI-H322M lung; -74.1% (active) in the assay with HOP-62 NSCLC; -73.3% (active) with NCI-H460 lung; -76.7% (active) in the assay on HOP-92 NSCLC. Further, the growth in the assay on NCI-H522 lung is -87.6% (active); in the assay with A549/ATCC NSCLC, 0.132% (active); in the assay on 786-0 renal, -94.7% (active); in the assay with COLO 205 colon it was -90.1% (active); in the assay on DU-145 prostate, 9.74% (active); with K-562 leukemia, -24.7% (active). The growth with MALME-3M melanoma was -79.5% (active); in the assay with MDA-MB-231 breast, -48.4% (active); in the assay with RXF 393 renal, -83.3% (active); with SF-268 CNS it was -21.3% (active); in the assay with SF-295 CNS, -57.6% (active); with SF-539 CNS, -85.4% (active). Moreover, the growth with UACC-257 melanoma is -89.2% (active); with M14 melanoma, -66.9% (active).
Consider `COC(=O)[C@@H](C)C[C@H](Cc1ccccc1)NC(=O)c1csc([C@@H](C[C@H](C(C)C)N(C)C(=O)[C@@H](NC(=O)C23CC(NC(C)=O)(C2)C3)C2CC2)OC(C)=O)n1`, for which the growth is 60.2% in the assay on NCI-H23 lung; 107% with NCI-H226 lung; 105% in the assay on NCI-H322M lung; 67.9% in the assay on HOP-62 NSCLC; 36.6% with NCI-H460 lung; 38.5% with HOP-92 NSCLC. Moreover, the growth was 2.4% (active) in the assay with NCI-H522 lung; 93.5% in the assay with A549/ATCC NSCLC; 65% in the assay with 786-0 renal; 32.5% in the assay with COLO 205 colon; 61.6% in the assay with DU-145 prostate; 14.2% in the assay with K-562 leukemia. For the same compound, the growth is 56.4% in the assay on MALME-3M melanoma; 57.9% in the assay on MDA-MB-231 breast; 36.9% in the assay on RXF 393 renal; 55.6% with SF-268 CNS; 82% in the assay on SF-295 CNS; 42.4% in the assay on SF-539 CNS. The values for the growth in the assay on UACC-257 melanoma and in the assay on M14 melanoma were 46.2% and 41%, respectively.
`NC1CC2CCCCC2CC1(O)c1ccccc1` (stereo not given): the growth in the assay with NCI-H23 lung was 94.7%; in the assay on NCI-H226 lung, 92.2%; in the assay with NCI-H322M lung it was 103%; in the assay with HOP-62 NSCLC, 106%; in the assay on NCI-H460 lung it was 103%; in the assay on HOP-92 NSCLC, 88.6%. In addition, the growth in the assay on NCI-H522 lung was 97.8%; in the assay with A549/ATCC NSCLC, 99.3%; in the assay with 786-0 renal, 99.6%; in the assay on COLO 205 colon, 106%; in the assay on DU-145 prostate, 103%; in the assay on K-562 leukemia, 92.4%. Moreover, the growth in the assay with MALME-3M melanoma is 96.1%; in the assay with MDA-MB-231 breast, 99.8%; in the assay with RXF 393 renal it was 101%; in the assay with SF-268 CNS, 102%; with SF-295 CNS, 114%; in the assay with SF-539 CNS, 99.1%. For the same compound, the growth was 98% in the assay on UACC-257 melanoma and 100% in the assay with M14 melanoma.
As for `CC(=O)O[C@H]1C(=O)[C@@]2(C)[C@H]([C@H](OC(=O)c3ccccc3)[C@]3(O)C[C@H](OC(=O)[C@H](OC(=O)OC[C@H]4COC(C)(C)O4)[C@@H](NC(=O)c4ccccc4)c4ccccc4)C(C)=C1C3(C)C)[C@]1(OC(C)=O)CO[C@@H]1C[C@@H]2O`, the growth with NCI-H23 lung is 21.6%; in the assay with NCI-H226 lung, 55.5%; with NCI-H322M lung it was 14.9%; in the assay with HOP-62 NSCLC it was 21.7%; in the assay on NCI-H460 lung, 4.16% (active); in the assay on HOP-92 NSCLC, 53.4%. Besides, the growth in the assay on NCI-H522 lung is 5.12% (active); with A549/ATCC NSCLC, 12.5%; in the assay on 786-0 renal, 20.2%; with COLO 205 colon, -15.1% (active); with DU-145 prostate it was 5.18% (active); with K-562 leukemia, 11.6%. The growth in the assay with MALME-3M melanoma was 27.2%; in the assay with MDA-MB-231 breast, -4.56% (active); with RXF 393 renal, -7.11% (active); with SF-268 CNS it was 29.7%; in the assay with SF-295 CNS, -6.58% (active); in the assay on SF-539 CNS, -13.3% (active). Also, the growth is 48.3% with UACC-257 melanoma and -19% (active) in the assay with M14 melanoma.
Take `C#C[C@]1(OC(=O)CCCCCC)CC[C@H]2[C@@H]3CCC4=CC(=O)CC[C@@H]4[C@H]3CC[C@@]21C`: the growth with NCI-H23 lung was 19%; with NCI-H226 lung it was 54.8%; with NCI-H322M lung, 49.5%; in the assay with HOP-62 NSCLC, 35.5%; in the assay with NCI-H460 lung, 21.2%; with HOP-92 NSCLC, 58.6%. In addition, the growth with NCI-H522 lung is 20.5%; with A549/ATCC NSCLC, 46.1%; in the assay on 786-0 renal, 56.5%; with COLO 205 colon, 29.3%; with DU-145 prostate it was 72.1%; with K-562 leukemia, 20.7%. In addition, the growth in the assay on MALME-3M melanoma was 77.1%; in the assay with MDA-MB-231 breast it was 59.7%; with RXF 393 renal it was 58.8%; with SF-268 CNS, 50.7%; in the assay on SF-295 CNS, 32.2%; with SF-539 CNS, 47.9%. The growth in the assay on UACC-257 melanoma was 55%; in the assay with M14 melanoma, 25.6%.
Turning to `OCCCCCNC1CCCCC1`, the growth is 97.3% in the assay on NCI-H23 lung; 98.9% with NCI-H226 lung; 99% with NCI-H322M lung; 111% in the assay with HOP-62 NSCLC; 109% with NCI-H460 lung; 96.1% in the assay on HOP-92 NSCLC. For the same compound, the growth with NCI-H522 lung is 67.8%; in the assay on A549/ATCC NSCLC it was 107%; in the assay with 786-0 renal, 99.5%; with COLO 205 colon, 112%; in the assay on DU-145 prostate, 115%; in the assay with K-562 leukemia, 94%. Moreover, the growth in the assay on MALME-3M melanoma was 97.3%; in the assay on MDA-MB-231 breast, 114%; in the assay with RXF 393 renal it was 104%; in the assay with SF-268 CNS, 113%; in the assay with SF-295 CNS it was 110%; with SF-539 CNS, 98%. The growth was 99.5% in the assay with UACC-257 melanoma and 101% in the assay with M14 melanoma.
Consider `CCCCCCCCC(CO)NCCc1ccccc1` (stereo not given), for which the growth in the assay on NCI-H23 lung is 105%; with NCI-H226 lung, 98.6%; in the assay with NCI-H322M lung, 88.8%; in the assay with HOP-62 NSCLC, 98%; with NCI-H460 lung, 102%; in the assay on HOP-92 NSCLC, 77.9%. Besides, the growth was 73.7% in the assay with NCI-H522 lung; 83.7% with A549/ATCC NSCLC; 102% in the assay on 786-0 renal; 107% in the assay with COLO 205 colon; 102% in the assay on DU-145 prostate; 80.7% in the assay with K-562 leukemia. The growth in the assay with MALME-3M melanoma is 109%; in the assay on MDA-MB-231 breast it was 93.1%; in the assay with RXF 393 renal, 136%; in the assay with SF-268 CNS, 99.7%; in the assay with SF-295 CNS, 98.1%; in the assay on SF-539 CNS, 115%. Also, the growth in the assay with UACC-257 melanoma was 85.7%; in the assay with M14 melanoma, 92.5%.
